This note sets out measurements from PubChem BioAssay AID1851 (National Center for Advancing Translational Sciences (NCATS), 2009).

Out of some 16,000 compounds screened, about 5,700 (36%) were called active. Not shown: some 24% with an inconclusive outcome. Calls follow the shape of the dose curve; as a rule, active = well fitted curve in the direction sought with a large enough effect; inconclusive = small, poorly fitted or top-dose-only effect, or effect the other way; inactive = no such curve, though single readings can be large or run the other way. The list shows a part of the results.
% is scaled to controls: 0 for no effect and ±100 for the full control effect.

The target of this test is Cytochrome P450 1A2 (Homo sapiens) (UniProt P05177). Put plainly: Cytochrome panel assay with activity outcomes. The note with it: recombinant CYP, pro-luciferin dealkylation, luminescence, p450-cyp1a2; series mostly up to 57.1 µM.
Chain of Cytochrome P450 1A2 (Homo sapiens) (P05177 whole entry, looked up): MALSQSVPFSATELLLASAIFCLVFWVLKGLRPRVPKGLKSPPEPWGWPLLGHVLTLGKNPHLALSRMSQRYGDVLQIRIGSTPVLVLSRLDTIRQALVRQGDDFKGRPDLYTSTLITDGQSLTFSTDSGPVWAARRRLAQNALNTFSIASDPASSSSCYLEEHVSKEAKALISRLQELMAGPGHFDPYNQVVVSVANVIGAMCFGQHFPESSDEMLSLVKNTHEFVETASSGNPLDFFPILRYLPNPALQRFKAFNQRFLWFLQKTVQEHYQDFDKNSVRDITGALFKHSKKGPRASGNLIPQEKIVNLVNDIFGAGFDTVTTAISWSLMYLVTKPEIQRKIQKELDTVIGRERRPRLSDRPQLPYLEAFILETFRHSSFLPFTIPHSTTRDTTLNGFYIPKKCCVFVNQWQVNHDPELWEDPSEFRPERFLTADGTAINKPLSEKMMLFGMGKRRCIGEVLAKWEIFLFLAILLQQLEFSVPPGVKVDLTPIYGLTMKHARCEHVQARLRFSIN
Turning to `CCOC(=O)O[C@]1(C(=O)COC(=O)CC)CC[C@@H]2[C@@H]3CCC4=CC(=O)C=C[C@@]4(C)[C@H]3[C@H](O)C[C@]21C`, the AC50 result is “inactive”.

Turning to `O=C(N/N=C/c1ccc2c(c1)OCO2)/C(=C/c1ccc2c(c1)OCO2)NC(=O)c1ccccc1`, the AC50 result was “inactive”.

Turning to `Cc1c(C(=O)Nc2nccs2)sc2nc(-c3cccs3)cc(C(F)(F)F)c12`, the AC50 is 1.58 µM (active).

`CC(C)c1ccc(C(=O)CC2(O)C(=O)N(CN3CCOCC3)c3ccccc32)cc1` (configuration not stated): the AC50 result was “inactive”.

As for `CCOC(=O)c1cnc(-c2ccccc2)nc1Oc1ccccc1`, the AC50 is 0.631 µM (active).

`COC(=O)c1nn(-c2cccc(C(F)(F)F)c2)c(=O)cc1Sc1ccccn1`: the AC50 was 2.24 µM (active).

Take `CCC(CC)C(=O)Nc1cccc(C(=O)Nc2ccc(OC)cc2[N+](=O)[O-])c1`: the AC50 result was “inactive”.

With `COc1ccc(CCN2CC34C=CC(O3)C(C(=O)NCc3ccccc3)C4C2=O)cc1OC` (configuration not stated), the AC50 entry was “inactive”.

In the case of `COCC(=O)N1CCC2(CCCN(C(=O)Nc3cccc(F)c3)C2)CC1`, the AC50 entry is “inactive”.

Consider `O=C(c1cnccn1)N1CCC2(CC1)CN(Cc1nccs1)C2`, for which the AC50 result is “inactive”.

Take `Cc1oc2c(C)c(O)ccc2c(=O)c1-c1ccc2ccccc2n1`: the half-maximal activity concentration (AC50) is 2.24 µM (active).

Regarding `Cc1ccc(-n2c(SCc3ccc([N+](=O)[O-])cc3)nc3ccccc3c2=O)cc1`, the AC50 result is “inactive”.

Take `CN(C)c1ccc(-c2noc(C3CCN(S(=O)(=O)c4cccc(C(=O)O)c4)CC3)n2)cc1`: the AC50 result was “inactive”.

Turning to `COc1ccc(-c2cc3ccccc3n2CC(O)CNCCO)cc1` (configuration not stated), the AC50 entry was “inactive”.

As for `O=c1c(CCc2ccccc2)nc2cncnc2n1C1CC1`, the AC50 was 6.31 µM (active).

Turning to `CCOC(=O)c1cnc(-c2ccccc2)nc1Oc1ccc(Cl)cc1`, the AC50 is 0.2 µM (active).

Consider `CCc1cccc(N(C)C(N)=Nc2cccc3ccccc23)c1`, for which the AC50 result is “inactive”.

Take `C=CC[n+]1c(-c2ccc(C)cc2)csc1NNC(=O)Nc1ccccc1`: the concentration at half-maximal activity (AC50) was 10 µM (active).

As to `COc1ccc(CC(NC(C)=O)C(=O)NC2CCN(C(=O)Nc3ccc(Cl)cc3)CC2)cc1OC` (configuration not stated), the AC50 entry was “inactive”.

`N#Cc1ccc(-c2ccccc2)nc1SCC(=O)c1cccc(Cl)c1`: the AC50 is 2 µM (active).

On to `C[C@@H]1C[C@@H]2[C@H]3CCC4=CC(=O)C=C[C@]4(C)[C@]3(F)[C@@H](O)C[C@@]2(C)[C@@]1(O)C(=O)CO`, for which the AC50 result is “inactive”.

Turning to `CCCCCCCCC[n+]1cccc2c3ccccc3ccc21`, the AC50 is 15.8 µM (active).

Turning to `CCOC(=O)c1cnc(-c2ccccc2)nc1Oc1cccc(Cl)c1`, the concentration at half-maximal activity (AC50) was 2.51 µM (active).

Consider `COc1ccc2c(c1OC)C(=O)N(C(C)C(=O)O)C2=O` (configuration not stated), for which the AC50 entry was “inactive”.

On to `CCc1cccc2c(C=C(C#N)C#N)cn(CC(=O)N3CCCC3)c12`, for which the AC50 result was “inactive”.

Turning to `O=C(O)Cc1cc2ccccc2nc1C(=O)O`, the AC50 result is “inactive”.

Take `COc1cccc(C2=NOC(C(=O)NCc3ccccn3)C2)c1` (configuration not stated): the AC50 result is “inactive”.

Take `CN1CCCN(C)C1c1cc([N+](=O)[O-])ccc1O`: the activity, negative = inhibition is -14.3% [at 11.4 µM] (inactive).

With `O=C(O)c1cccnc1Nc1cccc(C(F)(F)F)c1`, the AC50 is 5.01 µM (active).

Consider `CC(=O)C1=NOC(CNC(=O)c2c(-c3ccccc3Cl)noc2C)C1` (configuration not stated), for which the AC50 result was “inactive”.

On to `C=CC[C@@H]1C=C[C@H](ON=C(C)C)[C@H](CO)O1`, for which the activity, negative = inhibition is 3.87% [at 11.4 µM] (inactive).

On to `Cc1cccc(CNc2cc(-c3c(C)noc3C)ncn2)c1`, for which the half-maximal activity concentration (AC50) was 1 µM (active).

For the compound `Cc1ccc(-c2nnc(-c3ccccc3S(=O)(=O)Cc3ccc(Cl)cc3)o2)cc1`, the AC50 result was “inactive”.

On to `NC(=O)Nn1c(CCC(=O)O)ccc1-c1ccc(F)cc1`, for which the AC50 result is “inactive”.

Regarding `CO[C@H]1COC(=O)[C@H](C)COC(=O)[C@@H](Cc2ccccc2)NC(=O)C/C=C\[C@H]1C`, the activity, negative = inhibition was -3.2% [at 11.4 µM] (inactive).

Take `Cc1ccc(Oc2ccccc2/C=C2\SC(=O)N(C)C2=O)cc1`: the concentration at half-maximal activity (AC50) was 3.16 µM (active).

Consider `S=c1[nH]c2cc(Cl)ccc2s1`, for which the AC50 was 2 µM (active).

`Clc1ccccc1-c1nc(-c2ccncc2)no1`: the AC50 is 0.0794 µM (active).

In the case of `COc1cnc(-c2ccccc2)nc1Oc1cccc(C)c1`, the half-maximal activity concentration (AC50) was 3.16 µM (active).

In the case of `O=C(c1cccc(F)c1)N1CCC[C@@]2(CCN(c3cccc(-c4ccccc4)c3)C2)C1`, the concentration at half-maximal activity (AC50) was 15.8 µM (active).

As for `Cc1nc(N=Nc2ccc(S(=O)(=O)O)cc2S(=O)(=O)O)c(COP(=O)(O)O)c(C=O)c1O`, the AC50 entry is “inactive”.

Consider `Cc1ccc(Oc2nc(-c3ccccc3)ncc2S(C)(=O)=O)cc1`, for which the AC50 was 2.82 µM (active).

Regarding `Cc1cc2nc(SCCOC(=O)Nc3ccc(Cl)cc3)nc(C)c2cc1C`, the AC50 was 1.41 µM (active).

In the case of `N#Cc1ccc(C(c2nnnn2C2CCCC2)N2CCC(Cc3ccccc3)CC2)cc1` (configuration not stated), the AC50 result is “inactive”.

Consider `COC(=O)N1CCC2(CC1)CN(C(=O)Nc1cccc(C#N)c1)C2`, for which the AC50 result was “inactive”.

Take `CC(=O)N(/N=C/c1cccc(C)c1)c1nc(-c2ccc(Br)cc2)cs1`: the AC50 was 1.41 µM (active).

Turning to `O=C(CC1CCCC1)Nc1ccc2c(c1)CCC2`, the AC50 is 15.8 µM (active).

In the case of `Cc1ccc(S(=O)(=O)Nc2nc3ccccc3nc2N2CCc3ccccc3C2)cc1`, the AC50 was 22.4 µM (active).

As for `CN1c2ccccc2C(O)=C(C(=O)Nc2ccccc2)S1(=O)=O`, the AC50 entry was “inactive”.

Take `Cc1cccc(Nc2ccccc2C(=O)O)c1C`: the AC50 was 5.01 µM (active).

On to `O=c1ccc(NS(=O)(=O)c2ccccc2)cn1Cc1ccc(Cl)c(Cl)c1`, for which the AC50 entry is “inactive”.

As for `COc1nnc(OC)c2ccccc12`, the AC50 was 2.51 µM (active).

In the case of `Cc1ccc2nc(Nc3ccccc3O)nc(-c3ccccc3)c2c1`, the AC50 was 1.78 µM (active).

Take `Cc1nc2cnc(Nc3ccccc3)nc2n(CCC#N)c1=O`: the AC50 is 0.631 µM (active).

`CCC(=O)Nc1ccc(C(=O)CSc2nnc(-c3ccc(O)cc3)n2CC2CCCO2)cc1OC` (configuration not stated): the AC50 result is “inactive”.

As to `O=C(CCNS(=O)(=O)c1cccs1)N1CCc2ccccc2C1`, the half-maximal activity concentration (AC50) was 15.8 µM (active).

Take `CCN(CC)[C@@H](C)CN1c2ccccc2Sc2ccccc21`: the AC50 is 0.501 µM (active).

In the case of `CCC1=NN(C(=O)CCc2ccccc2)C(O)(C(F)(F)F)C1` (configuration not stated), the AC50 was 11.2 µM (active).

As to `COc1ncc2nc(CCc3ccccc3)c(=O)n(C3CC3)c2n1`, the AC50 was 3.16 µM (active).

Take `O=[N+]([O-])c1cccc(/C=N\Nc2ccc3ccccc3n2)c1O`: the concentration at half-maximal activity (AC50) was 0.794 µM (active).

Take `CCNc1ncc2ncc(=O)n(Cc3cccs3)c2n1`: the AC50 was 2 µM (active).

Turning to `Cc1cc(C)c(S(=O)(=O)NNC(=O)C2CCN(Cc3ccccc3)CC2)c(C)c1`, the AC50 result was “inactive”.

For `Cc1cc(C)c2c(N)c3ccccc3nc2n1`, the half-maximal activity concentration (AC50) was 2.24 µM (active).

For `Cc1nonc1NC(=O)N1CCCC1`, the AC50 entry is “inactive”.

Consider `CCc1c(C)nc2ncnn2c1NCCc1ccc(OC)cc1`, for which the AC50 was 15.8 µM (active).

Regarding `COc1ncc2nc(-c3ccc(Cl)cc3)c(=O)n(C[C@H]3CCCO3)c2n1`, the AC50 is 0.501 µM (active).

`O=c1c(CCc2ccccc2)nc2cnc(Oc3ccccc3)nc2n1C1CC1`: the AC50 was 7.94 µM (active).

For `CC(=O)OCC(=O)[C@@]1(O)CC[C@@H]2[C@H]3CCC4=CC(=O)C=C[C@]4(C)[C@]3(F)[C@@H](O)C[C@@]21C`, the AC50 entry is “inactive”.

Turning to `O=C(Nc1cccc(F)c1)N1CC2(CCN(C(=O)c3csnn3)CC2)C1`, the AC50 entry is “inactive”.

Turning to `OC(CCCN1CCCCC1)(c1ccccc1)c1ccccc1`, the AC50 entry was “inactive”.

With `COc1ccc(COC(=O)N/N=C2/C[C@@H](O)[C@@H](O)[C@@H]3[C@@H]4C(=O)N(C(C)(C)C)C(=O)[C@H]4CC[C@H]23)cc1`, the activity, negative = inhibition was -10.2% [at 11.4 µM] (inactive).

With `C=CCc1cccc2cc(C(=O)N(CC)CC)c(=O)oc12`, the AC50 was 1.41 µM (active).

As to `O=C1CCCC=C1[C@H](CCc1ccccc1)OC(=O)c1ccc(Br)cc1`, the activity, negative = inhibition was -1.62% [at 11.4 µM] (inactive).

Consider `Cn1c(=O)n(-c2ccc(Cl)cc2)c(=O)c2c3c(sc21)COC(C)(C)C3`, for which the AC50 was 14.1 µM (active).

For `CN(C)c1ncc2nc(CCc3ccccc3)c(=O)n(C3CC3)c2n1`, the AC50 was 3.16 µM (active).

Take `Cn1cc(/C=C2/SC(=O)N(CC(=O)Nc3ccc4c(c3)OCO4)C2=O)c2ccccc21`: the AC50 result was “inactive”.

As for `Cc1cc(C)c2nc(-c3ccccn3)cc(C(=O)Nc3ccc(S(=O)(=O)Nc4cc(C)on4)cc3)c2c1`, the AC50 entry was “inactive”.

Turning to `C[N+](C)(C)CCCCCCCCCC[N+](C)(C)C`, the AC50 entry was “inactive”.

As to `COc1ccc(Oc2ncc3nc(CCc4ccccc4)c(=O)n(C4CC4)c3n2)cc1`, the AC50 was 12.6 µM (active).

As for `Cc1c(Cl)cccc1Nc1ccccc1C(=O)O`, the AC50 is 3.16 µM (active).

As to `CC(C)CN(CC(C)C)S(=O)(=O)N1CCC(C(=O)NCc2ccc(F)cc2)CC1`, the AC50 result is “inactive”.

As to `CC12CC[C@@H]3c4ccc(OP(=O)(O)O)cc4CCC3C1CCC2=O` (some centres not stated), the activity, negative = inhibition was -13.4% [at 2.29 µM] (inactive).

Turning to `NC(N)=Nc1nc2ccc([N+](=O)[O-])cc2[nH]1`, the AC50 is 3.16 µM (active).

On to `Cc1ccc(Cn2cccc(NC(=O)NCc3ccccc3)c2=O)cc1`, for which the AC50 result was “inactive”.

Turning to `O=C(NCCCN1CCN(Cc2ccccc2)CC1)C1CCN(S(=O)(=O)N2CCCC2)CC1`, the AC50 result is “inactive”.

As to `O=C(O)c1nnsc1COCc1ccccc1`, the activity, negative = inhibition is -12.2% [at 11.4 µM] (inactive).

In the case of `c1ccc(CCSc2nccn2-c2ccccc2)cc1`, the AC50 is 1.78 µM (active).

Regarding `CCCOc1ccc(C(=O)CCNc2ccc(C)c(Cl)c2)cc1`, the AC50 is 0.891 µM (active).

In the case of `c1ccc2c(CC3NCCN3)cccc2c1`, the activity, negative = inhibition is -7.37% [at 11.4 µM] (inactive).

Regarding `c1cncc(CNc2ncn[nH]2)c1`, the activity, negative = inhibition is -7.88% [at 11.4 µM] (inactive).

Turning to `CC(C)n1cc(/C=C2/SC(=O)N(CC(=O)Nc3ccc4c(c3)OCO4)C2=O)c2ccccc21`, the AC50 entry is “inactive”.

As for `CCOc1nc(NCCc2ccc(OC)c(OC)c2)nc(NC(C)(C)CO)n1`, the AC50 was 5.01 µM (active).

On to `CCOc1ncccc1C(=O)OCC(=O)Nc1cc(C)ccc1C`, for which the AC50 is 10 µM (active).

In the case of `O=C(c1ccccc1)c1ccc2nc(-c3ccc(NC(=O)c4ccccc4F)cc3)[nH]c2c1`, the AC50 entry is “inactive”.

Turning to `Nc1cc(=O)[nH]c(SCC(=O)Nc2ccc(S(=O)(=O)N3CCOCC3)cc2)n1`, the AC50 entry was “inactive”.

Turning to `Cc1ccc(S(=O)(=O)N(CC(=O)NCCC2=CCCCC2)Cc2ccccc2F)cc1`, the AC50 result is “inactive”.

Regarding `CN1CCCC2(CCN(C(=O)c3cc(C(F)(F)F)cc(C(F)(F)F)c3)CC2)C1`, the AC50 result is “inactive”.

Usually AC50 stands for the midpoint of the concentration-response curve, whichever way the signal moves.
